# An excerpt weighted towards active compounds, which were near 2.9% of everything screened.
# TSHR antagonist: antagonists of human thyroid stimulating hormone receptor; P16473; TSHR-expressing cells, TSH-stimulated cAMP HTRF, 2 h; stronger effect = lower value; activity change, negative = inhibition, % at 11.5 µM; 330,000 tested, 0.2% active; AID 504810;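 active = activity change below a set negative limit, meaning inhibition stronger than a set level, cut at about -70% in these data; inconclusive = activity change between two set negative limits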; note: % is set by controls: 0 for no effect and ±100 for the full control effect
#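 Competitive HTRF cAMP read-out (cryptate anti-cAMP antibody, cAMP-d2; 30 min, room temperature) in freshly harvested TSHR cells. Compounds added before TSH at EC80 (4nM final), followed by 2 hours' incubation at 37 deg C.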
# B2AR arrestin: beta2AR (human) beta-arrestin recruitment activity; beta-arrestin recruitment to beta2AR, cell-based reporter; 330,000 tested, 0.02% active; Potency, µM (titrated, usually from 46.1 µM), for inactives: at the top dose activation, actives largely listed as activators; active = well fitted activation curve with a large enough effect; inconclusive = small, poorly fitted or top-dose-only effect;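 note: potency is the fitted concentration of half-maximal effect; 0% = DMSO controls and full agonism = EC100 isoproterenol or metaproterenol; nearly all actives have a fitted effect of over 65% in size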
# Target sequence (P07550 whole entry, looked up): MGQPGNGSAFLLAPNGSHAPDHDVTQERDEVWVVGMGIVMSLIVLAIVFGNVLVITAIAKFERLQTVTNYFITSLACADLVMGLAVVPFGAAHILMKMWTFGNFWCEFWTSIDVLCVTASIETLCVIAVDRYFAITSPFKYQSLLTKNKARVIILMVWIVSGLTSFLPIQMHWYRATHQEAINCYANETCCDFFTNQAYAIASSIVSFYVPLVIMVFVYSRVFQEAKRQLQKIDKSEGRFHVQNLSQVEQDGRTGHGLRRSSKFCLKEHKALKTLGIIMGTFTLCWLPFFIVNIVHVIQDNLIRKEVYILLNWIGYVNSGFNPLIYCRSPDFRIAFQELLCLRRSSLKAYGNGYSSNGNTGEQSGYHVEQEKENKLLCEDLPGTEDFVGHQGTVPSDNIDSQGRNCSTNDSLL
# D3 antag: blocks the human D3 dopamine receptor; D3R cells, DiscoveRx beta-arrestin luminescence, antagonist mode; stronger effect = lower value; max response, negative = inhibition, %; 360,000 tested, 2.5% active; AID 652054; P35462; in the data active = max response below about -50%; inconclusive = no clear call, values can overlap the other calls; note: % is set by controls: 0 for no effect and ±100 for the full control effect
#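 Cells plated overnight at 1500 cells/well, then exposed to library compounds with dopamine controls for 90 minutes at 37 degrees C. DiscoveRx reagent added for 30–60 minutes at room temperature; luminescence read, quantitative HTS format.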
# D3 ag: D3 dopamine receptor (human) agonism; P35462; D3R DiscoveRx beta-arrestin cells, luminescence, 90 min; 410,000 tested, 0.58% active; max activation, %; in the data active = max activation above about 30%; note: 0% is about no effect
#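 Cells at 1500/well, incubated overnight, then treated with pinned compounds (dopamine as control) for 90 min at 37 degrees C. DiscoveRx reagent added for 30 - 60 minutes at room temperature; luminescence read.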
# * hit, by the source's call; ? = inconclusive; · = not tested or not shown; ! = a repeat was not active.
SMILES,TSHR antagonist,B2AR arrestin,D3 antag,D3 ag
O=C(Nc1c(C(=O)N2CCC(N3CCCCC3)CC2)oc2ccccc12)c1c(F)cccc1F,4,0%,-8,51*!
O=C(Nc1nc2ccccc2n1CCN1CCCC1)C1CCCCC1,1,-1%,-82*,1
CCc1nnc(NC(=O)c2cccc(S(=O)(=O)N3CC(c4ccccc4)CC3=O)c2)s1 (stereo not given),2,0%,10,4
COc1ccccc1-c1nc2c(c(SCc3cc(C)ccc3C)n1)Cc1c(CO)cnc(C)c1O2,·,·,·,0
Cc1ccc(NC2=C/C(=N\S(=O)(=O)c3cccs3)c3ccccc3C2=O)c(C)c1,-36,0%,-91*,-22
CCOC(=O)N1CCN(C(=O)COC(=O)CSc2ccc([N+](=O)[O-])cc2)CC1,-1,0%,-52*,2
CCC(=S)/C=C1\Sc2ccccc2N1CCCS(=O)(=O)O,15,0%,-63*,7
CC(C)c1ccc(NC(=O)c2cc(S(=O)(=O)NCc3ccccc3Cl)ccc2F)cc1,·,·,·,-6
Cc1ccc(C(C)C)c(OCCCn2c(=O)oc3ccc(C)cc32)c1,·,·,·,2
O=C(NCc1cccnc1)c1ccc(CN2CCc3ccccc3C2)cc1,10,1%,-75*,0
CCc1nn2c(=O)cc(COC(=O)c3ccccc3NC(=O)COc3ccc(C)c(C)c3)nc2s1,·,·,·,3
O=C(NCc1cccnc1)/C(=C/c1ccc(-c2cccc(Cl)c2)o1)S(=O)(=O)c1ccccc1,-10,0%,-19,-1
CC1=C(C(=O)Nc2ccccc2)C(c2ccc[nH]2)n2ncnc2N1 (stereo not given),18,0%,·,2
Cc1ccc(CNc2nc(-c3ccco3)nn2S(C)(=O)=O)cc1,·,·,·,8
CCCCc1nc2ccccc2n2c(-c3ccc(OC)cc3)c3c(=O)n(C)c(=O)n(C)c3c12,·,·,·,0
CCOC(=O)N1CCc2c(sc3c2c(=O)n(CCc2ccccc2)c(=O)n3Cc2ccc(C)cc2C)C1,·,·,·,2
CC1(C(=O)NCC(F)(F)F)CCN1C(=O)Cc1ccc(-c2ccccc2)cc1 (stereo not given),·,·,-11,1
O=[N+]([O-])c1ccc(S(=O)(=O)NN=C2CCCCC2)cc1,·,·,-52*,-13
COc1cc(NC(=O)c2cc(-c3cccc(OC)c3)n[nH]2)cc(OC)c1,·,·,·,-17
CCOC(=O)C1CCN(Cc2cnc(NC(=O)OC)s2)CC1,7,-1%,-7,11
CC(C)S(=O)(=O)N1CCN(c2ccnc3cc(Cl)ccc23)CC1,-8,0%,-8,-2
c1ccc(-c2cn(-c3ccccc3)c3ncnc(N4CCN(c5ccccc5)CC4)c23)cc1,·,·,·,8
Clc1ccc2nc(-c3ccccn3)c(Nc3ccc4c(c3)OCO4)n2c1,0,0%,-60*,-18
CCCn1c(COc2cccc(C)c2)nc2ccccc21,·,·,·,41*
